# Targets with a hit are over-represented here; the source holds about 7,900 in all. About 0.6% of all pairs of compound and target were hits. A number with no mark means an inactive call.
# Assays:
# Test in all cases: log2 fold change, soluble protein after heating vs DMSO (PISA); higher = thermal stabilisation; K562 cells, 10 uM, 30 min; active = over 0.2 and 3.5 SD of the protein, either way, in both replicates (recomputed)
# [1] = compound: CC[C@@H]1C(=O)N(C)c2cnc(Nc3ccc(C(=O)NC4CCN(C)CC4)cc3OC)nc2N1C1CCCC1
# Method in brief: (§1)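 K562 cells (2×10^6 cells/mL) were treated with 10 μM compound for 30 min, and aliquots were heated for 3 min over 48°C-58°C. Pooled aliquots were extracted in PBS with 0.5% NP-40 at 4°C, and the supernatant after 21,000xg for 90 min was measured by TMTpro 16plex LC-MS/MS with channel sums equalised. Reported thermal stability, relative to control samples and from duplicates, is a log2 fold change.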
# volasertib = compound: CC[C@@H]1C(=O)N(C)c2cnc(Nc3ccc(C(=O)N[C@H]4CC[C@H](N5CCN(CC6CC6)CC5)CC4)cc3OC)nc2N1C(C)C [volasertib]
# Method in brief: as §1
# [2] = compound: CC[C@H](C)N1C=C(C2=C(C=C(C=C21)C3=CN=C(C=C3)N4CCNCC4)C(=O)NCC5=C(C=C(NC5=O)C)C)C
# Method in brief: as §1
# [3] = compound: CCn1c(C(=O)N(C2CC2)C2CC2)cc2c3c(ncn3C)c(Nc3cc(C)n(C)n3)nc21
# Method in brief: as §1
# rosiglitazone = compound: CN(CCOC1=CC=C(C=C1)C[C@H]2C(=O)NC(=O)S2)C3=CC=CC=N3 (racemic) [rosiglitazone]
# Method in brief: as §1
# [4] = compound: CN1C2=C(C3=C1C(=O)N(N=C3)CC4=CC(=CC=C4)N)SC(=C2)S(=O)C
# Method in brief: as §1
# saracatinib = compound: CN1CCN(CCOc2cc(OC3CCOCC3)c3c(Nc4c(Cl)ccc5c4OCO5)ncnc3c2)CC1 [saracatinib]
# Method in brief: as §1
# alvocidib = compound: CN1CC[C@H](c2c(O)cc(O)c3c(=O)cc(-c4ccccc4Cl)oc23)[C@H](O)C1 [alvocidib]
# Method in brief: as §1
# [5] = compound: CNC(=O)C1=CC=CC=C1NC2=NC(=NC=C2Cl)NC3=C(C=C(C=C3)N4CCOCC4)OC
# Method in brief: as §1
# rucaparib = compound: CNCc1ccc(-c2[nH]c3cc(F)cc4c3c2CCNC4=O)cc1 [rucaparib]
# Method in brief: as §1
# [6] = compound: CNc1nc(-c2ccc3c(N)n[nH]c3c2)cc(N2C[C@@H](C(=O)NC3CCCCC3)CC[C@H]2C)n1
# Method in brief: as §1
# encorafenib = compound: COC(=O)N[C@@H](C)CNc1nccc(-c2cn(C(C)C)nc2-c2cc(Cl)cc(NS(C)(=O)=O)c2F)n1 [encorafenib]
# Method in brief: as §1
# epoxomicin = compound: CC[C@H](C)[C@@H](C(=O)N[C@@H]([C@@H](C)O)C(=O)N[C@@H](CC(C)C)C(=O)[C@]1(CO1)C)NC(=O)[C@H]([C@@H](C)CC)N(C)C(=O)C [epoxomicin]
# Method in brief: as §1
# [7] = compound: CN(C)CC(=O)Nc1ccc2[nH]c(=O)c3ccccc3c2c1
# Method in brief: as §1
# sotrastaurin = compound: CN1CCN(c2nc(C3=C(c4c[nH]c5ccccc45)C(=O)NC3=O)c3ccccc3n2)CC1 [sotrastaurin]
# Method in brief: as §1
# defactinib = compound: CNC(=O)c1ccc(Nc2ncc(C(F)(F)F)c(NCc3nccnc3N(C)S(C)(=O)=O)n2)cc1 [defactinib]
# Method in brief: as §1
# [8] = compound: COC(=O)[C@H](CCSC)NC(=O)C1=C(C=C(C=C1)NC[C@H](CS)N)C2=CC=CC=C2
# Method in brief: as §1
# [9] = compound: CCn1cc(-c2ccnc3[nH]c(-c4cccc(CN(C)C)c4)cc23)c(-c2ccc(NC(=O)N(C)C)cc2)n1
# Method in brief: as §1
# [10] = compound: CN1CCC(CNc2ccc3ncc(-c4cccc(OC(F)(F)F)c4)n3n2)CC1
# Method in brief: as §1
# Tubastatin A = compound: CN1CCc2c(c3ccccc3n2Cc2ccc(C(=O)NO)cc2)C1 [Tubastatin A]
# Method in brief: as §1
# Chain of UniProt Q9BTE6 (Q9BTE6 whole entry, looked up): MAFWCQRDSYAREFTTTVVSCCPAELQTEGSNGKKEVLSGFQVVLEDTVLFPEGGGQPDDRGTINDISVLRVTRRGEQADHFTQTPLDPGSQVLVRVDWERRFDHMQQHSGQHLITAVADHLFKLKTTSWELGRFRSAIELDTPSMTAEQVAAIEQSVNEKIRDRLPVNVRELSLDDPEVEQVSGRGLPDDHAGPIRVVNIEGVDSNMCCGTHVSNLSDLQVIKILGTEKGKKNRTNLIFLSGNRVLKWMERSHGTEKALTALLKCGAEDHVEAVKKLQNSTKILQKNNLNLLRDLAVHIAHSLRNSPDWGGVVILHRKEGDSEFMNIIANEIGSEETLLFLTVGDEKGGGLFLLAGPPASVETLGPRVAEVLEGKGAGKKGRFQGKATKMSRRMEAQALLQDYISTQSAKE
# Chain of UniProt Q9HCU9 (Q9HCU9 whole entry, looked up): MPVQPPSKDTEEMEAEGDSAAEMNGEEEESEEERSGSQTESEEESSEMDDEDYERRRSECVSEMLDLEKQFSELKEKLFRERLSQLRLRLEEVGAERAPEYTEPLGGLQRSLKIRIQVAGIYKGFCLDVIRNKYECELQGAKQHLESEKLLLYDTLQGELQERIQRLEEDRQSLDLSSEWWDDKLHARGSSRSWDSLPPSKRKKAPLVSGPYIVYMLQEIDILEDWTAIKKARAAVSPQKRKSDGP
# Chain of UniProt Q9UKU0 (Q9UKU0 whole entry, looked up): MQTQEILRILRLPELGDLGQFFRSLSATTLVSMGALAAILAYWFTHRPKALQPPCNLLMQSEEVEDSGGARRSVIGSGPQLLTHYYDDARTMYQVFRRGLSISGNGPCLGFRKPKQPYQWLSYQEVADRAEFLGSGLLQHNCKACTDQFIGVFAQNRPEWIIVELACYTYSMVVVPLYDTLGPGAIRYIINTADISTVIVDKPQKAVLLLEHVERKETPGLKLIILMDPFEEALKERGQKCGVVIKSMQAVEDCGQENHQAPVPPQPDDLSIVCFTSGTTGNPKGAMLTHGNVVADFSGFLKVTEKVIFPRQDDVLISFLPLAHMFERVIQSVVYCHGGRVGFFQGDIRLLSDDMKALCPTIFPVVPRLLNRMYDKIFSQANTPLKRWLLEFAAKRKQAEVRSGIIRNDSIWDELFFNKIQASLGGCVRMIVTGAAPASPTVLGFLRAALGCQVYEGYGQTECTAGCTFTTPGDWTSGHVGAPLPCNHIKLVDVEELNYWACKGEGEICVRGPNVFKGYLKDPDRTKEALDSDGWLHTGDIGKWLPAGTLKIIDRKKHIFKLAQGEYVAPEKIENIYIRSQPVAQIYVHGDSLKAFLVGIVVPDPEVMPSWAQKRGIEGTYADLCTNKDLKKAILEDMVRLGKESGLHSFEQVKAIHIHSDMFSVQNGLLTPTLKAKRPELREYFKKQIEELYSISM
# Chain of UniProt Q99758 (Q99758 whole entry, looked up): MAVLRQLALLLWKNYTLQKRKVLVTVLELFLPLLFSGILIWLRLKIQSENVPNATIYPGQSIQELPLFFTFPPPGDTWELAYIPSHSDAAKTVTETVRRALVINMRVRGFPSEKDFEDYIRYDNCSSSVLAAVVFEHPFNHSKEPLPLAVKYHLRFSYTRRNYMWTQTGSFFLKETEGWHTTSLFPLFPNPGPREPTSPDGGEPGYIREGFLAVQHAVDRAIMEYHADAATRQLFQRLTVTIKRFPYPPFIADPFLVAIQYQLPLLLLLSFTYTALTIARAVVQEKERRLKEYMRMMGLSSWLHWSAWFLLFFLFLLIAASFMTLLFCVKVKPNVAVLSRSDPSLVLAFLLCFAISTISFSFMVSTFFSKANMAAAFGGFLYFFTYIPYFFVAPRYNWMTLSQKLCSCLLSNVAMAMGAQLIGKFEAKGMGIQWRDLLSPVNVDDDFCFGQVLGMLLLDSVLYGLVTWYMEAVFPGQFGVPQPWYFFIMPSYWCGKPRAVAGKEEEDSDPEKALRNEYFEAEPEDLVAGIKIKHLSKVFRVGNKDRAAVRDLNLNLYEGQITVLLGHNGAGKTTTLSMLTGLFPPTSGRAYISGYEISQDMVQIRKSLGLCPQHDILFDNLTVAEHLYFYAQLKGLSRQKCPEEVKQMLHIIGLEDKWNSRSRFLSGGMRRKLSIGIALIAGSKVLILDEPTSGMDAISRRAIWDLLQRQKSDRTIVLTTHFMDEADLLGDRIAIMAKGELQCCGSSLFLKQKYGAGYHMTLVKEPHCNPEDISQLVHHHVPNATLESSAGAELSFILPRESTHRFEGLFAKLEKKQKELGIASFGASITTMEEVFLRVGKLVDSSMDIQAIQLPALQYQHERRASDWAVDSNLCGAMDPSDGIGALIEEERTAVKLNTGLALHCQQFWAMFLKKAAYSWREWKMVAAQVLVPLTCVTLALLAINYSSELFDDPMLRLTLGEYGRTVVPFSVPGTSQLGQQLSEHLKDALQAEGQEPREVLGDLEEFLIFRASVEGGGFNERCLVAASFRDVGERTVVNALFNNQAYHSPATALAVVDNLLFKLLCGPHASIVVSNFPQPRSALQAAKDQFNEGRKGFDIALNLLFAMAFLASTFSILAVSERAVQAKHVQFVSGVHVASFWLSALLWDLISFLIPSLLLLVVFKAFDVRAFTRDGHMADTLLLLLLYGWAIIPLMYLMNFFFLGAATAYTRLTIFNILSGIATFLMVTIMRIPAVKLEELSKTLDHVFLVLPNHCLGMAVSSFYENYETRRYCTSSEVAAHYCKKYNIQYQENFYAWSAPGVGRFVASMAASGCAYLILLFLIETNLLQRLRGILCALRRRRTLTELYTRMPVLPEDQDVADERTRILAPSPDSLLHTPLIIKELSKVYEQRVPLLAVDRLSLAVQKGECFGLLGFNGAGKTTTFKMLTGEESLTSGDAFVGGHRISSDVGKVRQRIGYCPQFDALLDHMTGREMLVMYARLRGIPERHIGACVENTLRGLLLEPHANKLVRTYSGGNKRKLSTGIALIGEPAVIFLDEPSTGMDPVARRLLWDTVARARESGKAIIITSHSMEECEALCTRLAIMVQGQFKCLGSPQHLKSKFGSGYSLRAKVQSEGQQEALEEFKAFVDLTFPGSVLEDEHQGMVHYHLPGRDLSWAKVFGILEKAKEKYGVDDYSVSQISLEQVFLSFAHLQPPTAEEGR
# Chain of UniProt P25440 (P25440 whole entry, looked up): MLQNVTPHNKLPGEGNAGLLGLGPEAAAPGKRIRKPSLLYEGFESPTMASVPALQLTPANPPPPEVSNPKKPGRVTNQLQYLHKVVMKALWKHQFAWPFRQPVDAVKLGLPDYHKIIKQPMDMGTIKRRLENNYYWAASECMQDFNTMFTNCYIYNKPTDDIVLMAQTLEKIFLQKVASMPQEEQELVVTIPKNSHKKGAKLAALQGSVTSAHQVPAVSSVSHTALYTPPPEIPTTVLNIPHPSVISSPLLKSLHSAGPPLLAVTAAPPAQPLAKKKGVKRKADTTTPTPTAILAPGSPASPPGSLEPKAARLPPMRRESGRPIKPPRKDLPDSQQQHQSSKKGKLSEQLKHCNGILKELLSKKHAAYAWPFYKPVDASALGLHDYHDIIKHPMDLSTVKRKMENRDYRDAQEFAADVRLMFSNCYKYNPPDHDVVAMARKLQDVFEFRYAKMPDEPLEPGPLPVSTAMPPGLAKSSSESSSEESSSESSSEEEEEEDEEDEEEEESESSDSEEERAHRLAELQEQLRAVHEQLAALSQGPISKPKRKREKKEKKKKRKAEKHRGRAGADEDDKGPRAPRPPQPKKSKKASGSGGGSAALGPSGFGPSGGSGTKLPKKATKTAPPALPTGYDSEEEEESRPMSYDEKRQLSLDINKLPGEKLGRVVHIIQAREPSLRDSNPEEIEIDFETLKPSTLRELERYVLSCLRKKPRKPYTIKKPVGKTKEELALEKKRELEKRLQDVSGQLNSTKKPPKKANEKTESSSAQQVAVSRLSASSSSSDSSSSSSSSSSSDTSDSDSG
# Chain of UniProt Q4L235 (Q4L235 whole entry, looked up): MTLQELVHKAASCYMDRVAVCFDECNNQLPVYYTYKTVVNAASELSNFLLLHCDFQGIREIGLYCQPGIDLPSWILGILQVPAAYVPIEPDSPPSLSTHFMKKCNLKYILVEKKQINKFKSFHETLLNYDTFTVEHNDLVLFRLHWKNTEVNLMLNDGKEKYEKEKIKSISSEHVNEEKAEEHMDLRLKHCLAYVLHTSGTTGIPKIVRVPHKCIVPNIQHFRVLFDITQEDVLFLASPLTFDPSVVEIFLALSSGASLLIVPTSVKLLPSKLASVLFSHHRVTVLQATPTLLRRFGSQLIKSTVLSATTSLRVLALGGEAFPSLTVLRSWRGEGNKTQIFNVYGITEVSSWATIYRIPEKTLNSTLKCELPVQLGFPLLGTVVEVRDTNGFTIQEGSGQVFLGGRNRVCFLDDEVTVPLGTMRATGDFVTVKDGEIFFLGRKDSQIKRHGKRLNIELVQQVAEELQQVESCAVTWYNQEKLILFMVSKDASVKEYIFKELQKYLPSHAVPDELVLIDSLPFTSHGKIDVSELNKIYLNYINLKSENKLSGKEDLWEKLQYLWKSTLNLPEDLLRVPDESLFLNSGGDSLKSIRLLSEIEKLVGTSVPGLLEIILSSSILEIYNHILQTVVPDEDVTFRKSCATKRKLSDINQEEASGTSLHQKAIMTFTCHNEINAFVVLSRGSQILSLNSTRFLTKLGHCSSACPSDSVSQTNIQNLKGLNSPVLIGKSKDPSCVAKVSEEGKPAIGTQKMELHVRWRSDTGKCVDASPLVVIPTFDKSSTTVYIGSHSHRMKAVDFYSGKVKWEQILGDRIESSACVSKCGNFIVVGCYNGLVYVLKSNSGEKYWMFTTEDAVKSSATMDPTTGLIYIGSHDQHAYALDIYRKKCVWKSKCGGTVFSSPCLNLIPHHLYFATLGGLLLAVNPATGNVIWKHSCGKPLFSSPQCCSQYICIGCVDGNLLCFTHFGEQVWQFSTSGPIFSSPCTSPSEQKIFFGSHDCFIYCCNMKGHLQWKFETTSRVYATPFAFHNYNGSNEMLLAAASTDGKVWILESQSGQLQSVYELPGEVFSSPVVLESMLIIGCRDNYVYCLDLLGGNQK
Target,log2 fold change [1],log2 fold change (volasertib),log2 fold change [2],log2 fold change [3],log2 fold change (rosiglitazone),log2 fold change [4],log2 fold change (saracatinib),log2 fold change (alvocidib),log2 fold change [5],log2 fold change (rucaparib),log2 fold change [6],log2 fold change (encorafenib),log2 fold change (epoxomicin),log2 fold change [7],log2 fold change (sotrastaurin),log2 fold change (defactinib),log2 fold change [8],log2 fold change [9],log2 fold change [10],log2 fold change (Tubastatin A)
AARSD1 (UniProt Q9BTE6),-0.042,-0.227,-0.121,-0.046,0.085,0.283,0.008,-0.15,0.08,0.014,0.165,-0.042,–,–,–,–,–,–,–,–
AP4S1 (UniProt Q9Y587),-0.117,-0.321,0.059,-0.056,0.024,0.078,-0.08,-0.099,-0.05,0.039,-0.072,0.073,-0.006,0.027,-0.117,0.059,0.008,–,–,–
BRMS1 (UniProt Q9HCU9),-0.034,–,–,–,–,-0.092,-0.185,–,–,-0.017,0.007,0.106,-0.018,–,–,–,–,0.144,-0.124,0.001
BRD2 isoform 2 (UniProt P25440),–,1.76 (active),–,0.104,0.24,-0.132,0,-0.111,0.146,–,0.255,–,–,0.115,-0.172,-0.125,-0.074,0.486,0.129,-0.37
AP2S1 (UniProt M0QZ21),–,–,–,–,–,–,–,–,–,–,–,–,–,–,–,–,–,–,–,0.335
BSCL2 isoform 4 (UniProt Q96G97),–,0.072,0.093,-0.004,-0.001,-0.005,-0.019,-0.164,-0.025,–,-0.122,–,-0.05,-0.006,–,-0.113,-0.071,0,-0.057,0.03
ABCA3 (UniProt Q99758),-0.155,-0.093,–,-0.035,-0.172,-0.013,0.009,0.047,0.065,0.11,0.011,0.192,0,0.108,0.121,0.108,-0.039,0.168,-0.263,-0.05
ACSL6 isoform 1 (UniProt Q9UKU0),–,–,0.08,0.01,-0.069,-0.226,-0.041,–,-0.048,–,-0.007,–,-0.159,0.149,0.177,0.155,0.021,-0.014,-0.459 (active),-0.076
AASDH (UniProt Q4L235),–,-0.445 (active),0.141,-0.018,-0.044,-0.019,0.011,-0.035,-0.014,–,-0.036,–,0.028,0.189,-0.067,-0.091,-0.004,0.149,0.004,0.16
ARHGAP25 isoform 4 (UniProt P42331),-0.031,–,-0.031,-0.103,0.088,0.127,0.249,-0.128,-0.023,0.168,0.131,0.212,0.083,0.134,–,0.02,-0.212,0.072,-0.221,0.079
BDH2 (UniProt Q9BUT1),–,-0.126,–,0,0.001,-0.028,-0.088,-0.177,-0.061,–,0.015,–,–,0.367,0,-0.021,-0.039,0.005,-0.033,–
